Source: PubChem
Most compounds without a hit are left out; they make up all but 7.9% or so of the library.
HT1080-NT tox – kills 2HG-producing HT-1080-NT fibrosarcoma cells; HT-1080-NT fibrosarcoma viability, CellTiter-Glo ATP luminescence, 48 h; Potency, µM (top dose mostly 46.1 µM), inactives show top-dose activity, negative = less viability, actives largely listed as cytotoxic; 360,000 tested, 1.6% active; AID 686970;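 further: NT is the 2HG producing partner of a matched IDH1 knockdown line; 0% = DMSO-treated cells and -100% = media-only wells without cells; nearly all actives have a fitted effect of over 55% in size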
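A 48-hour cytotoxicity screen used HT-1080-NT cells plated 2 hours before compound delivery. ATP-based CellTiter-Glo luminescence measured viability, normalized to DMSO and no-cell controls.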
HT1080 IDH1KD tx – HT-1080 IDH1 knockdown cell toxicity (counter line); HT-1080 IDH1 knockdown viability, ATP luminescence, 48 h; Potency, µM (top dose mostly 46.1 µM), for inactives: at the top dose activity, negative = toxicity, hits mostly cytotoxic; 360,000 tested, 2% active; AID 686971;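 further: 0% = DMSO wells and -100% = cell-free medium wells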
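Knockdown cells (IDH1KD HT-1080) received compounds 2 h after plating at 750 cells/well and were kept 48 h at 37 °C in 5% FBS RPMI. A CellTiter-Glo luminescence read gave % activity for curve fitting.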
KB-3-1 cytotox – KB-3-1 parental cell cytotoxicity | KB-3-1 viability, CellTiter-Glo ATP luminescence, 72 h | 400,000 tested, 1.4% active | AID 1347075 | Potency, µM (highest dose often 46.1 µM), hits mostly cytotoxic; further: on the % scale 0 is the no-effect control and ±100 the full control effect; nearly all actives have a fitted effect of over 60% in size
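Parental KB-3-1 viability, qHTS format: 72 h compound exposure, 37 °C; CellTiter-Glo; media-only wells and DMSO plates as controls; concentration-effect fits on corrected data.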
MCF10A rereplic – inducers of DNA re-replication in MCF 10A breast cells. MCF 10A DNA re-replication, Hoechst nuclear intensity, 48 h. Potency, µM (doses to about 46.1 µM), for the others: at the highest dose activity, positive = re-replication, most hits filed as activators. 350,000 tested, 2.9% active; further: % of control where 0% means no effect; nearly all actives have a fitted effect of over 50% in size
SW480 rerep – inducers of DNA re-replication in SW480 colon cancer cells. 340,000 tested, 1.8% active. SW480 DNA re-replication, Hoechst DNA content imaging, 48 h. AID 624297. Potency, µM (top dose mostly 46.1 µM), for the others: at the top dose re-replication activation, usual class: activators; further: % of control where 0% means no effect; nearly all actives have a fitted effect of over 55% in size
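SW480 cells exposed to compounds for 48 hr at 37 C, 5% CO2, then Hoechst-stained 40 min. Nuclear DNA content imaged by fluorescence scanning (405 nm excitation, 500-530 nm emission); re-replication scored as increased high-intensity nuclei.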
KB-V1 cytotox – kills drug-selected multidrug resistant KB-V1 cells; 400,000 tested, 3.4% active; Potency, µM (top dose mostly 46.1 µM), actives largely listed as cytotoxic; KB-V1 MDR cells viability, CellTiter-Glo, 72 h; further: on the % scale 0 is the no-effect control and ±100 the full control effect; nearly all actives have a fitted effect of over 60% in size
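KB-V1 MDR subline cells in DMEM (phenol-red free, 10% FBS) exposed to compounds in qHTS concentration series for 72 h at 37 degrees C. Viability read by CellTiter-Glo luminescence; concentration-effect curves fitted after normalization and correction.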
Numbers without * were called inactive; ! = repeats disagree; [ ] = remark or other dose. The call rests on the fitted dose curve; in most records, active means well fitted curve in the direction sought with a large enough effect; inconclusive means small, poorly fitted or top-dose-only effect, or another doubt; inactive means no such curve, though single readings can be large; an effect the other way counts as inactive or inconclusive. Potency means the concentration at half of the fitted maximal effect.

Screening CCOc1ccc2nc(NCCNC(=O)Nc3ccccc3)c(C#N)cc2c1 returned HT1080-NT tox inconclusive, HT1080 IDH1KD tx inconclusive, KB-3-1 cytotox inactive, MCF10A rereplic inconclusive, SW480 rerep inconclusive and KB-V1 cytotox inconclusive.
`O=C(Nc1ncc2c(n1)-c1ccccc1CC2)c1cccc(Cl)c1` gave HT1080-NT tox inconclusive, HT1080 IDH1KD tx inconclusive, KB-3-1 cytotox 10µM*, MCF10A rereplic 13µM*, SW480 rerep inconclusive and KB-V1 cytotox inconclusive.
Screening Cc1cc(NC(=O)c2cc(-c3ccc(Cl)cc3)on2)n(-c2ccccc2)n1 returned KB-3-1 cytotox inactive and KB-V1 cytotox inactive.
For CCOc1ccc(NC(=NCc2ccc3c(c2)OCO3)SC2CC(=O)N(c3ccccc3)C2=O)cc1 (stereo not given) the results were HT1080-NT tox -25%, HT1080 IDH1KD tx -30%, KB-3-1 cytotox inactive, MCF10A rereplic inconclusive, SW480 rerep 1% and KB-V1 cytotox inactive.
For Cn1nccc1NS(=O)(=O)c1ccc(NC(=O)C(F)(F)F)cc1 the results were HT1080-NT tox 21%, HT1080 IDH1KD tx 20%, KB-3-1 cytotox inactive, MCF10A rereplic 5%, SW480 rerep 2.9µM* and KB-V1 cytotox inactive.
For O=C1CC(c2ccc(O)cc2)Oc2ccccc21 (stereo not given) the results were HT1080-NT tox -10%, HT1080 IDH1KD tx 7%, KB-3-1 cytotox inactive, MCF10A rereplic inconclusive, SW480 rerep 3% and KB-V1 cytotox inactive.
Screening CC(C)c1cc(Cn2c3ccccc3c(=O)n2C(C)Cn2cc(COc3ccccc3)nn2)on1 (stereo not given) returned HT1080-NT tox 8%, HT1080 IDH1KD tx 1%, KB-3-1 cytotox inconclusive and KB-V1 cytotox inconclusive.
N#Cc1nc(/C=C/c2ccccc2)oc1NCCCN1CCOCC1 was read as HT1080-NT tox -8%, HT1080 IDH1KD tx -7%, KB-3-1 cytotox inactive, MCF10A rereplic 23µM*, SW480 rerep inconclusive and KB-V1 cytotox inconclusive.
`COc1ccc(CNC(=O)c2ccc(-c3ccccc3)cc2)cc1` gave HT1080-NT tox 25%, HT1080 IDH1KD tx 20%, KB-3-1 cytotox inactive, MCF10A rereplic 3%, SW480 rerep -5%[9.22 µM] and KB-V1 cytotox inactive.
CC[n+]1c(/C=C/c2ccc(OC)c(OC)c2)ccc2ccccc21 was read as HT1080-NT tox 11%, HT1080 IDH1KD tx 5%, KB-3-1 cytotox inactive, MCF10A rereplic 18%, SW480 rerep -2% and KB-V1 cytotox inactive.
For Cc1cc(=O)oc2cc(O)cc(OCc3ccccc3)c12 the results were HT1080-NT tox 10%, HT1080 IDH1KD tx 10%, KB-3-1 cytotox inconclusive, MCF10A rereplic 21µM*, SW480 rerep inconclusive and KB-V1 cytotox 15µM*.
For CCOC(=O)N1CCC(N2C(=O)c3ccc(C(=O)NCCOC)cc3C2=O)CC1 the results were HT1080-NT tox 29%, HT1080 IDH1KD tx 28%, KB-3-1 cytotox inactive, MCF10A rereplic -8%, SW480 rerep -16% and KB-V1 cytotox inactive.
For CN(C(=O)COC(=O)/C=C/c1cccc([N+](=O)[O-])c1)C1CCS(=O)(=O)C1 (stereo not given) the results were HT1080-NT tox 23µM*, HT1080 IDH1KD tx 16µM*, KB-3-1 cytotox inconclusive, MCF10A rereplic 21%, SW480 rerep -2% and KB-V1 cytotox inactive.
COc1cc(C)c(/C=C/C(C)=C/C=C/C(C)=C/C(=O)O)c(C)c1C was read as HT1080-NT tox -1%, HT1080 IDH1KD tx -28%, KB-3-1 cytotox inactive, MCF10A rereplic 8.2µM*, SW480 rerep 9% and KB-V1 cytotox inactive.
Screening COc1ccccc1C(=O)Nc1ccc2ccccc2c1 returned HT1080-NT tox -2%, HT1080 IDH1KD tx -22%, KB-3-1 cytotox inactive, MCF10A rereplic 6%, SW480 rerep -6% and KB-V1 cytotox inactive.
CCOc1ccc2ncc(S(=O)(=O)c3ccc(C)cc3)c(N3CCC4(CC3)OCCO4)c2c1 was read as HT1080-NT tox -9%, HT1080 IDH1KD tx -5%, KB-3-1 cytotox inconclusive, MCF10A rereplic inconclusive, SW480 rerep inconclusive and KB-V1 cytotox 4.1µM*.
For COc1cccc(NC(=O)c2ccc(-n3cnnn3)cc2)c1 the results were HT1080-NT tox inconclusive, HT1080 IDH1KD tx -25%, KB-3-1 cytotox inactive, MCF10A rereplic 4%, SW480 rerep -5% and KB-V1 cytotox inactive.
Screening Cc1ccc(SC2=C[C@@]3(O)CC[C@@H](O)[C@@](Sc4ccc(C)cc4)(C2=O)[C@H]3O)cc1 returned HT1080-NT tox -27%, HT1080 IDH1KD tx -22%, KB-3-1 cytotox inconclusive and KB-V1 cytotox 16µM*.
Screening CCc1c(C)sc(NC(=O)c2cc(-c3ccc(O)cc3)on2)c1C#N returned HT1080-NT tox 2%, HT1080 IDH1KD tx -5%, KB-3-1 cytotox inactive, MCF10A rereplic 12µM*, SW480 rerep 15µM* and KB-V1 cytotox inactive.
CCOC(=O)Cc1csc(SCC(=O)N2CCN(c3ccc(OC)cc3)CC2)n1 was read as HT1080-NT tox -5%, HT1080 IDH1KD tx 8%, KB-3-1 cytotox inactive, MCF10A rereplic 5%, SW480 rerep -4% and KB-V1 cytotox 21µM*.
For COc1cc(C(=O)NC(C)C2CC3CCC2C3)ccc1OC(F)F (stereo not given) the results were HT1080-NT tox 0%, HT1080 IDH1KD tx -12%, KB-3-1 cytotox inactive, MCF10A rereplic 14%, SW480 rerep 7% and KB-V1 cytotox 21µM*.
`COc1cccc(CNC(=O)c2ccc3nc(-c4ccccc4)c(-c4ccccc4)nc3c2)c1OC` gave KB-3-1 cytotox inconclusive and KB-V1 cytotox inactive.
CCOC(=O)/C(=C\c1ccc(OC(F)F)cc1)C1=Nn2c(nnc2-c2ccc(Cl)cc2)SC1 was read as HT1080-NT tox 5.8µM*, HT1080 IDH1KD tx 3.7µM*, KB-3-1 cytotox inconclusive, MCF10A rereplic 5.2µM*, SW480 rerep 16µM* and KB-V1 cytotox inactive.
For CCOC(=O)c1c(C)[nH]c(C(=O)OC(C)C(=O)Nc2ccc(C)cc2)c1C (stereo not given) the results were HT1080-NT tox 10%, HT1080 IDH1KD tx 6%, KB-3-1 cytotox inactive and KB-V1 cytotox inactive.
`COc1ccc(OC)c(CN2CCC(Cc3ccccc3)CC2)c1` gave HT1080-NT tox inconclusive, HT1080 IDH1KD tx -11%, KB-3-1 cytotox inactive, MCF10A rereplic 22%, SW480 rerep 5% and KB-V1 cytotox inactive.
For CC(C)c1nc2sc3c(=O)[nH]cnc3c2c2c1CCC2 the results were HT1080-NT tox -13%, HT1080 IDH1KD tx 20%, KB-3-1 cytotox inactive, MCF10A rereplic 2%, SW480 rerep -5% and KB-V1 cytotox inactive.
For COc1ccc(OC)c(-n2c3c(cc(-c4nc(-c5ccc(Cl)cc5)cs4)c2=O)C(=O)CC(C)(C)C3)c1 the results were KB-3-1 cytotox inactive and KB-V1 cytotox inactive.
